± gives the standard deviation of the averaged measurements. The full ranking holds about 25,000 sequences; the median of “ln(normalized median fluorescence intensity)” is about 8.9, and the highest 2% start at about 10. Many of the other results were omitted from the sample, so the highest values are more common in it than they were.

The test has as its system PfAP2-LT AP2 domain (GST-tagged). Kind of test: gcPBM binding intensity (ln(normalized median fluorescence intensity)); higher = stronger DNA binding. The gist of the method:
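Binding intensity is defined as the maximum Masliner-normalised natural-log median intensity across replicate spots for either probe orientation. It was measured on an Agilent 4 × 180k array of primer-extended double-stranded 36-bp intergenic genomic probes and negative controls, to which GST-tagged P. falciparum DNA-binding domains made in E. coli were applied for 1 h in 1× PBS with 1% milk, 0.2 mg/ml BSA, 0.5% salmon testes DNA and 0.03% Triton X-100. Detection was by Alexa488 anti-GST antibody and scanning at 488 nm.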
In the case of “TATTTATTTATAAACACACAAATATTTTTATTTATA [CACACA_site6889]”, the “gcPBM binding intensity (ln)” value came out at 8.49 ± 0.32. The value for “CATAAATGTATATAAACATGCAAGGACAGACTTTTA [TGCATGCA_site900]” was 8.92 ± 0.37. Turning to “AAATAAATAAATTAACGTACATAATAACATTAATAT [XGTACX_site8567]”, the “gcPBM binding intensity (ln)” value amounted to 8.86 ± 0.47. For the sequence “TAATAAATAAATGACACACACACACGCAAAAAAAAA [CACACA_site7275]”, the “gcPBM binding intensity (ln)” value was 9.94 ± 0.19. In the case of “CAAAAGGATAGGCACACACACACACCCATATATATA [CACACA_site2199]”, the “gcPBM binding intensity (ln)” value is 10.2 ± 0.23.

“TATATATATATATAATGTACAAACTCCTTTATATAT [XGTACX_site4545]”: the “gcPBM binding intensity (ln)” value was determined as 9.05 ± 0.2. Regarding “TCTTTATTATTCGCCACACACATATAAATATAAATA [CACACA_site7441]”, the “gcPBM binding intensity (ln)” value is 8.93 ± 0.4. Regarding “AGTATACATATATATACACACACATATATATATATA [CACACA_site7883]”, the “gcPBM binding intensity (ln)” value was 9.805 ± 0.064. As for “CATAGATACATACACGCACACACATATATATATATA [CACACA_site13]”, the “gcPBM binding intensity (ln)” value was 10.2 ± 0.17.

“TAATAAAGTGAATAATGTACATTTTATTTATTATAT [XGTACX_site6614]”: the “gcPBM binding intensity (ln)” value turned out to be 8.62 ± 0.45. The value for “TGAACACGCACAAATACACACAAAAAAAATAAATAA [CACACA_site6257]” was 9.31 ± 0.49; that for “GTATGTATGTATGTATGTACGTATGTATGTATATAT [XGTACX_site3369]” was 9.2 ± 0.36; that for “TATGCACGCGAACACACACACACAACTAAAAAATAA [CACACA_site7251]” was 9.79 ± 0.37.

Turning to “GTGTAAATATAATTAGTTTCACAAAACAAATATTTA [CACACA_negctrl_site717]”, the “gcPBM binding intensity (ln)” value is 8.61 ± 0.42. Turning to “TATACATACCCACCCACACACAAAAAAAAAAAAAAA [CACACA_site4632]”, the “gcPBM binding intensity (ln)” value is 9.76 ± 0.3. “ATTTAATAAAAAAAAAAAATATTGTAGAATATGATG [GTGCAC_negctrl_site195]”: the “gcPBM binding intensity (ln)” value is 8.27 ± 0.52. As for “TATACAGATAAATACACACACATATATATATATATA [CACACA_site4178]”, the “gcPBM binding intensity (ln)” value came out at 10.2 ± 0.33.

“CACGCGAACATACATACACACACATATATATATATG [CACACA_site7951]”: the “gcPBM binding intensity (ln)” value stood at 9.69 ± 0.35.

Regarding “TACATATGAAAATACACACATACATACATATATATA [CACACA_site1673]”, the “gcPBM binding intensity (ln)” value amounted to 9.21 ± 0.34. As to “AAACATAAGGGACACACACACATATATATATATATA [CACACA_site5920]”, the “gcPBM binding intensity (ln)” value turned out to be 10.2 ± 0.27. Consider “TAAAAAAAAACATATACACACAAAAACGTACACATA [CACACA_site1354]”, for which the “gcPBM binding intensity (ln)” value is 9.31 ± 0.3. For the sequence “ATTTGTTATATATTCTTTTATGTTAATAATTCGAAT [CACACA_negctrl_site378]”, the “gcPBM binding intensity (ln)” value stood at 8.7 ± 0.45.

In the case of “TGCACGCACAGACACACACACAACTAAAAAATAATG [CACACA_site7250]”, the “gcPBM binding intensity (ln)” value amounted to 9.54 ± 0.49. The value for “TGTAATAAATAGTACACACACACATATTTATATATC [CACACA_site6770]” was 9.72 ± 0.23.

“CACAAAAGTAAGCACGCACACACAACCTGAAATAAA [CACACA_site166]”: the “gcPBM binding intensity (ln)” value was 9.59 ± 0.44. As for “ACAAGAATACACCACGCACACACACTAGAGAAAAAA [CACACA_site9276]”, the “gcPBM binding intensity (ln)” value worked out at 10.1 ± 0.54.

Consider “ATCATAATTTATTATACACACAATACGTGACCTATT [CACACA_site6977]”, for which the “gcPBM binding intensity (ln)” value is 9.24 ± 0.47. In the case of “TACACGCTAAAATACACACACACACCCACATATATA [CACACA_site4153]”, the “gcPBM binding intensity (ln)” value turned out to be 10.2 ± 0.11. As to “TCTTTATCTTCTTATACACACATTTATTAAAAAAAA [CACACA_site445]”, the “gcPBM binding intensity (ln)” value was determined as 8.55 ± 0.4. Regarding “TAAATTTATAGACACACACACATATAAATAAATATA [CACACA_site6530]”, the “gcPBM binding intensity (ln)” value turned out to be 9.71 ± 0.22.

On to “AAAATACAGAAACACACACACACACCCATATATATA [CACACA_site3559]”, for which the “gcPBM binding intensity (ln)” value came out at 10.31 ± 0.014. For the sequence “AAAAAAAAAAAAAAAACACACACATACACCCAAAAA [CACACA_site7910]”, the “gcPBM binding intensity (ln)” value turned out to be 9.78 ± 0.23. In the case of “AAAAAATATATATTAACACACACACTAATAAAAAAA [CACACA_site8366]” it was 9.56 ± 0.17; in that of “TATTTTTATATATAATCACACATTGGAATGTTCTAA [CACACA_site5540]”, 8.67 ± 0.44; in that of “AAATAATCATAAAATAAACACACATATATAAATATA [CACACA_site7981]”, 8.89 ± 0.42. Take “ATATAAGTATAATTATGTACTTATACTTATATAAAT [XGTACX_site5585]”: the “gcPBM binding intensity (ln)” value was 8.62 ± 0.41. With “TACAGACATACATACACACATACATACAGACATACA [CACACA_site1941]”, the “gcPBM binding intensity (ln)” value is 9.43 ± 0.38. As for “AATTAAAATACAAATGTATGCATGTCTCATATAGAA [TGCATGCA_site822]”, the “gcPBM binding intensity (ln)” value was found to be 8.78 ± 0.43. Turning to “CCTTTAAGCAAAAACACACACACATATATATATATA [CACACA_site348]”, the “gcPBM binding intensity (ln)” value is 9.945 ± 0.035. For the sequence “AATATAAGCAAATACACACACACATATATATATATA [CACACA_site3805]”, the “gcPBM binding intensity (ln)” value was 10.29 ± 0.035.

In the case of “TGAATAAATCAAAGCACACATACACCCACATATATA [CACACA_site286]”, the “gcPBM binding intensity (ln)” value came out at 9.47 ± 0.24. The value for “AACCTATCTATAGGAACAATATATATATATATAATT [CACACA_negctrl_site1707]” was 8.98 ± 0.33; that for “AATATATATATATATATTTTTGTTAGAATATGGAAT [GTGCAC_negctrl_site434]” was 8.65 ± 0.32.

In the case of “TAAATTTTTATTTGTAGTACTATATATATATATATA [XGTACX_site1026]”, the “gcPBM binding intensity (ln)” value was 8.9 ± 0.12. In the case of “AAAACAGACAAACACACACACACATATATATATATA [CACACA_site3393]” it was 10.37 ± 0.071.

The record behind these values is the supplement of paper PMC11417369.
